40 compounds from PubChem BioAssay (EPA / NIEHS) can be followed below.

Each structure is given as a SMILES string. Active and inactive are the calls of the source. Rule for the calls: active = hit-call score of the fitted dose curve at least 0.9, where 1 is the maximum; inactive = score below 0.9.

Chain of Hepatocyte nuclear factor 3-beta (Homo sapiens) (Q9Y261 whole entry, looked up): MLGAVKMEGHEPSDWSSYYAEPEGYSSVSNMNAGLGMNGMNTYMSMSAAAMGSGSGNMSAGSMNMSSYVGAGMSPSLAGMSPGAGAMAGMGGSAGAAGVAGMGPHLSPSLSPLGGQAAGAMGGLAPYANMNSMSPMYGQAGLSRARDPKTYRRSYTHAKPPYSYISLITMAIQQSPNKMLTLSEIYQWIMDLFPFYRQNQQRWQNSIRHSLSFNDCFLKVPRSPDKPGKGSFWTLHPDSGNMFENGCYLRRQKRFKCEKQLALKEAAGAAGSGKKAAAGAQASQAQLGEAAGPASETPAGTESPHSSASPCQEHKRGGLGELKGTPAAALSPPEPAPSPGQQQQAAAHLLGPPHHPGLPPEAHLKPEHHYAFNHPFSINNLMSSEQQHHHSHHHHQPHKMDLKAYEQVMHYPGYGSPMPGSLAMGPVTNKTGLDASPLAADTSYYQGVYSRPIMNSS

The assay deals with Hepatocyte nuclear factor 3-beta (Homo sapiens) (UniProt Q9Y261). Nature of the assay: ATG_FoxA2_CIS: Attagene CIS-FACTORIAL HepG2 Assay for human Forkhead box A2 (FOXA2) (AID 2282942). Particulars: HepG2 cis-reporter transcription factor activity, 24 h; actives raise or lower the signal. The protocol:
ATG_CIS is a cell-based, multiplexed-readout assay that uses HepG2, a human liver cell line, with measurements taken at 24 hours after chemical dosing in a 24-well plate.ATG_FoxA2_CIS is one of 52 assay component(s) measured or calculated from the ATG_CIS assay. It is designed to make measurements of mRNA induction, a form of inducible reporter, as detected with fluorescence intensity signals by Reverse transcription polymerase chain reaction (RT-PCR) and Capillary electrophoresis technology.Data from the assay component ATG_FoxA2_CIS was analyzed into 1 assay endpoint. This assay endpoint, ATG_FoxA2_CIS, was analyzed with bidirectional fitting relative to DMSO as the negative control and baseline of activity. Using a type of inducible reporter, measures of mRNA for gain or loss-of-signal activity can be used to understand the reporter gene at the transcription factor-level as they relate to the gene FOXA2. Furthermore, this assay endpoint can be referred to as a primary readout, because this assay has produced multiple assay endpoints where this one serves a reporter gene function. To generalize the intended target to other relatable targets, this assay endpoint is annotated to the dna binding intended target family, where the subfamily is forkhead box protein.
Human liver HepG2 cells are transiently transfected with multiple reporter transcription units (MRTUs) in 6-well plates using FuGene 6 reagent (Roche; 3 ml FuGene/1 mg DNA). The MRTU constructs are regulated by a cis-regulating element (promoter). […] A major difference between the CIS and TRANS system is that in CIS activities of endogenous TFs are measured, whereas the TRANS assay evaluates changes in activities of exogenous, chimeric NR-Gal4 proteins. […] At the end of 24 hour incubation, total RNA was isolated using TriZol reagent (Invitrogen). The isolated RNA is then reverse-transcribed using oligo(dT) primer and Mo-MLV reverse transcriptase (Invitrogen) with DNAse I (Ambion) treatment for 30 min. The one-tenth of the produced cDNA was amplified by PCR using Taq DNA polymerase (Invitrogen) and two reporter sequence-specific primers. The PCR products were fluorescently labeled by primer extension with 6-arboxyfluorescein (6-FAM) 5'-labeled reporter sequence-specific primer (2 min at 95 C, 20 s at 68 C and 10 min at 72 C) and these products were digested with 5U of HpaI (New England Biolabs) for 2h at 37 C. The fragments were purified using Qiaquick PCR columns (Qiagen), analyzed on an ABI 3130xL genetic analyzer (Applied Biosystems) with peak positions identified by using a set of X-rhodamine (ROX)-labeled MapMarker1000 molecular weight standards (BioVentures). The raw capillary electrophoresis data was processed using Attagraph software (Attagene).
Regarding `Nc1ccn([C@@H]2O[C@H](CO)[C@@H](O)C2O)c(=O)n1` (stereo not given in full), the result was inactive.
For `CC1CCC(CO)CC1` (stereo not given) the value was “inactive”.
For `C=CC(F)(F)C(F)(F)C(F)(F)C(F)(F)F` the value was “inactive”; for `COc1ccc(C#N)cc1`, “inactive”.
With `CC1CCC(C(=O)O)CC1` (stereo not given) the entry was “inactive”; with `C/C=C/C(=O)C1=C(C)CCCC1(C)C`, “inactive”; with `Cc1ccc(C(=O)c2ccccc2)cc1`, “inactive”.
As for `Clc1ccc2c(Cl)ccnc2c1`, the compound was classed as inactive.
With `Cc1ccc(C)c(S(=O)(=O)O)c1` the entry was “inactive”.
With `O=C(F)C(F)(F)C(F)(F)C(F)(F)C(F)F` the entry was “inactive”.
Take `CC(C)(C)C1CCCCC1O` (stereo not given): the result was inactive.
For `O=c1cc(-c2ccccc2)oc2ccc3ccccc3c12` the value was “inactive”; for `O=CC(F)(F)C(F)(F)C(F)(F)F`, “inactive”; for `CCOC(OCC)C(=O)c1ccccc1`, “inactive”.
For `NCCN` the value was “inactive”.
With `FC(F)=C(F)C(F)(F)C(F)(F)C(F)(F)C(F)F` the entry was “inactive”; with `CC(=O)Nc1ccc(S(N)(=O)=O)cc1`, “inactive”.
On to `CN(CCO)S(=O)(=O)C(F)(F)C(F)(F)C(F)(F)C(F)(F)C(F)(F)C(F)(F)C(F)(F)C(F)(F)F`, for which the compound was called inactive.
For `C[C@]12CC[C@@H]3c4ccc(O)cc4CC[C@H]3[C@@H]1CC[C@@H]2OC(=O)CCC1CCCC1` the value was “inactive”.
With `O=S(=O)(O)C(F)(F)C(F)(F)C(F)(F)C(F)(F)C(F)(F)C(F)(F)C(F)(F)C(F)(F)C(F)(F)C(F)(F)F` the entry was “inactive”; with `CCC1CO1` (stereo not given), “inactive”.
With `CCCCCCCCCC=CCC1CC(=O)OC1=O` (stereo not given) the entry was “inactive”; with `C=CC(=O)OCC(CO)(COCC(COC(=O)C=C)(COC(=O)C=C)COC(=O)C=C)COC(=O)C=C`, “inactive”.
For `CCCCCCCCCCCCCCC`, the compound was classed as inactive.
For `Nc1cc(Cl)c(-c2cc(Cl)c(N)cc2Cl)cc1Cl`, the compound was classed as inactive.
With `CC(C)(C)c1ccc(O)c(O)c1` the entry was “inactive”.
Turning to `CC(C)(c1ccc(Oc2ccc(N)cc2)cc1)c1ccc(Oc2ccc(N)cc2)cc1`, the compound was classed as inactive.
With `O=C(CCCN1CCC(O)(c2ccc(Cl)cc2)CC1)c1ccc(F)cc1` the entry was “inactive”; with `C=Cc1ccc(O)c(OC)c1`, “inactive”.
With `N=C(N)c1ccc(OCCCCCOc2ccc(C(=N)N)cc2)cc1` the entry was “inactive”.
With `Oc1ccc(Cc2ccccc2O)cc1` the entry was “inactive”; with `C=CC(=O)OCCN(CC)CC`, “inactive”; with `CC1CNCC(C)O1` (stereo not given), “inactive”.
For the compound `O=C(O)C(F)(F)OC(F)(F)C(F)(F)OC(F)(F)C(F)(F)OC(F)(F)C(F)(F)C(F)(F)C(F)(F)F`, the outcome was inactive.
For `O=S(=O)(c1ccc(OCc2ccccc2)cc1)c1ccccc1O`, the result was inactive.
With `Clc1ccc(Nc2nnc(Cc3ccncc3)c3ccccc23)cc1` the entry was “inactive”; with `CCC(C)c1ccccc1O` (stereo not given), “inactive”.
For the compound `CC1=NN(c2ccccc2)C(=O)C1`, the result was inactive.
Regarding `CCCCCc1ccc(O)cc1`, the result was inactive.
With `COCC1CCC(CO)CC1` (stereo not given) the entry was “inactive”.
